Measurements reported in PubChem BioAssay (NCI).
About 83,000 compounds went through this panel and 20% of them were active in at least one assay; those are over-represented in the sample as a whole.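 How to read the values: 0–100, growth inhibition (40 = 60% inhibited); 0, no net growth; -100 to 0, cell death (-40 = 40% of starting cells died; -100 = all dead).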 A number with no mark means an inactive call. Activity calls are given as the source filed them. The calls were made as follows: active = growth percent below 10; inactive = the rest.

Columns and labels:
Experiment in all cases: NCI-60 one-dose screen, 48 h (100 = growth as untreated, 0 = no growth, -100 = all killed)
Conditions in all cases: 10 µM
SK-MEL-2 melanoma = test system: SK-MEL-2 melanoma
SN12C renal = test system: SN12C renal
UO-31 renal = test system: UO-31 renal
TK-10 renal = test system: TK-10 renal
ACHN renal = test system: ACHN renal
CAKI-1 renal = test system: CAKI-1 renal
A498 renal = test system: A498 renal
CCRF-CEM leukemia = test system: CCRF-CEM leukemia
MOLT-4 leukemia = test system: MOLT-4 leukemia
SR leukemia = test system: SR leukemia
RPMI-8226 leukemia = test system: RPMI-8226 leukemia
OVCAR-8 ovarian = test system: OVCAR-8 ovarian
OVCAR-5 ovarian = test system: OVCAR-5 ovarian
OVCAR-4 ovarian = test system: OVCAR-4 ovarian
SK-OV-3 ovarian = test system: SK-OV-3 ovarian
IGROV1 ovarian = test system: IGROV1 ovarian
OVCAR-3 ovarian = test system: OVCAR-3 ovarian
HS 578T breast = test system: HS 578T breast
NCI/ADR-RES ovarian = test system: NCI/ADR-RES ovarian

SMILES: COc1ccc(C(C)=O)cc1N1C(=O)C2C(C1=O)C1(c3ccccc3)C(=O)C2(c2ccccc2)C(c2ccc(C)cc2)=C1c1ccc(C)cc1 (configuration not stated)
- growth (SK-MEL-2 melanoma): -0.955% (active)
- growth (SN12C renal): 26.2%
- growth (UO-31 renal): -4.71% (active)
- growth (TK-10 renal): 13.7%
- growth (ACHN renal): 23.1%
- growth (CAKI-1 renal): 6.11% (active)
- growth (A498 renal): 54.1%
- growth (CCRF-CEM leukemia): 8.66% (active)
- growth (MOLT-4 leukemia): 12.6%
- growth (SR leukemia): 8.77% (active)
- growth (RPMI-8226 leukemia): 17.2%
- growth (OVCAR-8 ovarian): 14.5%
- growth (OVCAR-5 ovarian): 55.7%
- growth (OVCAR-4 ovarian): 26.2%
- growth (SK-OV-3 ovarian): 32.2%
- growth (IGROV1 ovarian): 9.07% (active)
- growth (OVCAR-3 ovarian): 21.4%
- growth (HS 578T breast): 80.7%
- growth (NCI/ADR-RES ovarian): 12.7%

SMILES: Cc1cc(/C=C2\SC(=Nc3ccccc3)N(C3CCCC3)C2=O)c(C)n1-c1ccc(Cl)cc1
- growth (SK-MEL-2 melanoma): -77.3% (active)
- growth (SN12C renal): -51.4% (active)
- growth (UO-31 renal): -91.9% (active)
- growth (TK-10 renal): -90.9% (active)
- growth (ACHN renal): -76.3% (active)
- growth (CAKI-1 renal): -59.9% (active)
- growth (A498 renal): -88.3% (active)
- growth (CCRF-CEM leukemia): -9.97% (active)
- growth (MOLT-4 leukemia): -18% (active)
- growth (SR leukemia): -36.8% (active)
- growth (RPMI-8226 leukemia): -43.3% (active)
- growth (OVCAR-8 ovarian): -38% (active)
- growth (OVCAR-5 ovarian): -24.9% (active)
- growth (OVCAR-4 ovarian): -35.3% (active)
- growth (SK-OV-3 ovarian): -90.5% (active)
- growth (IGROV1 ovarian): -48.6% (active)
- growth (OVCAR-3 ovarian): -85.1% (active)
- growth (HS 578T breast): -12.8% (active)
- growth (NCI/ADR-RES ovarian): 0.0476% (active)

SMILES: COc1c(-c2c3sc(=O)[nH]c3nc3c2c(=O)[nH]n3C(C)C)cc2c(c1OC)OCO2
- growth (SK-MEL-2 melanoma): 85.3%
- growth (SN12C renal): 95.5%
- growth (UO-31 renal): 78.9%
- growth (TK-10 renal): 98.7%
- growth (ACHN renal): 91.4%
- growth (CAKI-1 renal): 93.3%
- growth (A498 renal): 57.2%
- growth (CCRF-CEM leukemia): 95%
- growth (MOLT-4 leukemia): 94.5%
- growth (SR leukemia): 84.9%
- growth (RPMI-8226 leukemia): 93.2%
- growth (OVCAR-8 ovarian): 98.8%
- growth (OVCAR-5 ovarian): 96.7%
- growth (OVCAR-4 ovarian): 107%
- growth (SK-OV-3 ovarian): 99.5%
- growth (IGROV1 ovarian): 102%
- growth (OVCAR-3 ovarian): 113%
- growth (HS 578T breast): 99.2%
- growth (NCI/ADR-RES ovarian): 99.8%

SMILES: O=C(Nc1ccc(OCc2nnc(-c3ccccc3)o2)c(F)c1)Nc1ccc(Cl)c(Cl)c1
- growth (SK-MEL-2 melanoma): 72.9%
- growth (SN12C renal): 64%
- growth (UO-31 renal): 68.5%
- growth (TK-10 renal): 66.2%
- growth (ACHN renal): 39%
- growth (CAKI-1 renal): 68.4%
- growth (A498 renal): 12.4%
- growth (CCRF-CEM leukemia): 37.6%
- growth (MOLT-4 leukemia): 43.8%
- growth (SR leukemia): 6.91% (active)
- growth (RPMI-8226 leukemia): 25.5%
- growth (OVCAR-8 ovarian): 61.6%
- growth (OVCAR-5 ovarian): 93.4%
- growth (OVCAR-4 ovarian): 50.6%
- growth (SK-OV-3 ovarian): 89.6%
- growth (IGROV1 ovarian): 57.7%
- growth (OVCAR-3 ovarian): 53.6%
- growth (HS 578T breast): 63.2%
- growth (NCI/ADR-RES ovarian): 58.6%

SMILES: C=CCN1C(=O)/C(=C\c2ccc3c(c2)CCC3)SC1=S
- growth (SK-MEL-2 melanoma): 94.6%
- growth (SN12C renal): 102%
- growth (UO-31 renal): 85.6%
- growth (TK-10 renal): 108%
- growth (ACHN renal): 97.1%
- growth (CAKI-1 renal): 97.5%
- growth (A498 renal): 98.9%
- growth (CCRF-CEM leukemia): 103%
- growth (MOLT-4 leukemia): 85.9%
- growth (SR leukemia): 93.1%
- growth (RPMI-8226 leukemia): 91.9%
- growth (OVCAR-8 ovarian): 104%
- growth (OVCAR-5 ovarian): 99.8%
- growth (OVCAR-4 ovarian): 106%
- growth (SK-OV-3 ovarian): 98.6%
- growth (IGROV1 ovarian): 106%
- growth (OVCAR-3 ovarian): 109%
- growth (HS 578T breast): 112%
- growth (NCI/ADR-RES ovarian): 105%

SMILES: CC(=O)N(O)c1ccc(/C=C/c2ccccc2)cc1
- growth (SK-MEL-2 melanoma): 92.7%
- growth (SN12C renal): 26.5%
- growth (UO-31 renal): -30.8% (active)
- growth (TK-10 renal): 4.86% (active)
- growth (ACHN renal): -18.1% (active)
- growth (CAKI-1 renal): 0.955% (active)
- growth (A498 renal): -78.8% (active)
- growth (CCRF-CEM leukemia): 26.5%
- growth (MOLT-4 leukemia): 41.8%
- growth (SR leukemia): 9.19% (active)
- growth (RPMI-8226 leukemia): 46.8%
- growth (OVCAR-8 ovarian): 32.1%
- growth (OVCAR-5 ovarian): 33.1%
- growth (OVCAR-4 ovarian): 54.7%
- growth (SK-OV-3 ovarian): 9.48% (active)
- growth (IGROV1 ovarian): -14% (active)
- growth (OVCAR-3 ovarian): 42%
- growth (HS 578T breast): 61.7%
- growth (NCI/ADR-RES ovarian): 22.6%

SMILES: COc1ccc(-c2nc(-c3ccccc3)c(-c3ccccc3)[nH]2)cc1OC1CCCC1
- growth (SK-MEL-2 melanoma): 66.2%
- growth (SN12C renal): 62.5%
- growth (UO-31 renal): 67.4%
- growth (TK-10 renal): 88.4%
- growth (ACHN renal): 54.4%
- growth (CAKI-1 renal): 71%
- growth (A498 renal): -9.35% (active)
- growth (CCRF-CEM leukemia): 50.7%
- growth (MOLT-4 leukemia): 40.8%
- growth (SR leukemia): 41.9%
- growth (RPMI-8226 leukemia): 56.6%
- growth (OVCAR-8 ovarian): 74.9%
- growth (OVCAR-5 ovarian): 82.7%
- growth (OVCAR-4 ovarian): 81.6%
- growth (SK-OV-3 ovarian): 89.3%
- growth (IGROV1 ovarian): 105%
- growth (OVCAR-3 ovarian): 81.4%
- growth (HS 578T breast): 86.5%
- growth (NCI/ADR-RES ovarian): 79.5%

SMILES: O=C(Nc1ccc(OS(=O)(=O)Cc2ccccc2)cc1)C12CC3CC(CC(C3)C1)C2
- growth (SK-MEL-2 melanoma): 102%
- growth (SN12C renal): 88.3%
- growth (UO-31 renal): 78.4%
- growth (TK-10 renal): 112%
- growth (ACHN renal): 99.8%
- growth (CAKI-1 renal): 84.2%
- growth (A498 renal): 83.1%
- growth (CCRF-CEM leukemia): 85.2%
- growth (MOLT-4 leukemia): 41.5%
- growth (SR leukemia): 30.3%
- growth (RPMI-8226 leukemia): 35%
- growth (OVCAR-8 ovarian): 91.4%
- growth (OVCAR-5 ovarian): 104%
- growth (OVCAR-4 ovarian): 78.7%
- growth (SK-OV-3 ovarian): 87.3%
- growth (IGROV1 ovarian): 97.8%
- growth (OVCAR-3 ovarian): 80.2%
- growth (HS 578T breast): 98.7%
- growth (NCI/ADR-RES ovarian): 84.4%
